Compound activity: PubChem, National Center for Advancing Translational Sciences (NCATS)
This is a sample that favours compounds with a hit; in the whole collection about 4.3% have one here.
MCF10A rereplic = A quantitative high throughput screen for small molecules that induce DNA re-replication in MCF 10a normal breast cells; MCF 10A DNA re-replication, Hoechst nuclear intensity, 48 h; Potency, µM (top dose mostly 46.1 µM), for inactives: top-dose activity, positive = re-replication, hits mostly activators; 350,000 compounds, 2.9% hits; also: potency is read from the fitted curve at half-maximal effect; % of control where 0% means no effect; nearly all actives have a fitted effect of over 50% in size
SW480 rerep = A quantitative high throughput screen for small molecules that induce DNA re-replication in SW480 colon adenocarcinoma cells; 340,000 compounds, 1.8% hits; Potency, µM (top dose mostly 46.1 µM), for the others: top-dose re-replication activation, most hits filed as activators; SW480 DNA re-replication, Hoechst DNA content imaging, 48 h; also: potency is read from the fitted curve at half-maximal effect; % of control where 0% means no effect; nearly all actives have a fitted effect of over 55% in size
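Per well, 250 cells were exposed to pinned compound for 48 hr. Nuclear DNA was visualised with Hoechst (40 min, 37 C) and total object intensity recorded by fluorescence scanning.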
Giardia kill = Small Molecules that selectively kill Giardia lamblia: qHTS; Giardia lamblia trophozoite viability; activity change, % at 7.66 µM, hits read low; 340,000 compounds, 0.15% hits; in the data active = activity change below about -80%; inconclusive = between about -30% and that limit;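 also: parasites exposed to compound for two days anaerobically before the ATP read; % is scaled to controls: 0 for no effect and ±100 for the full control effect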
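Viability, read as ATP luminescence: trophozoites at 100 cells/well, compound added, 48 hrs anaerobic at 37 deg C, then 15-30 min room-temperature development before reading.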
uPA generation = qHTS for Inhibitors of Cell Surface uPA Generation. AID 540303, 2011. cell surface uPA generation assay, qHTS. Potency, µM (highest dose often 38.3 µM), without a hit: at the highest dose activity change, negative = inhibition, most hits filed as inhibitors. 330,000 compounds, 0.31% hits; active = well fitted inhibition curve with a large enough effect; inconclusive = small, poorly fitted or top-dose-only effect; inactive = no such curve, though single readings can be large or run the other way; tested in mouse RAW 264.7 cells; also: potency is read from the fitted curve at half-maximal effect; % is scaled to controls: 0 for no effect and ±100 for the full control effect; nearly all actives have a fitted effect of over 55% in size
An asterisk follows results filed as active; u = inconclusive; x = no result shown; [ ] = remark or other dose. Unless noted, calls follow the shape of the dose curve; as a rule, active = well fitted activation curve with a large enough effect; inconclusive = small, poorly fitted or top-dose-only effect; inactive = no such curve, though single readings can be large or run the other way.

SMILES	MCF10A rereplic	SW480 rerep	Giardia kill	uPA generation
COCCN(C(=O)COC(=O)C(C)(C)Oc1ccc(Cl)cc1)c1c(N)n(Cc2ccccc2)c(=O)[nH]c1=O	-1%	-35%	-4	u
COC12NC(=O)N(C)C1(OC)C(=O)N(C)C(=O)N2C (centres undefined)	u	0.65µM*	-11	5%
O=C(NCC1CCCO1)c1ccc(NC(=O)c2ccc(Br)cc2)cc1 (centres undefined)	-6%	-6%	-15	2%
C=CCNC(=O)c1ccc(CN(c2ccc(OCC)cc2)S(=O)(=O)c2ccc(C)cc2)cc1	26µM*	u	12	u
CCC(CC)c1nn2c(N)c(/C=C3\C(C)=Nc4ccccc43)c(=O)nc2s1	23µM*	-6%	12	12%
COc1ccc(CN(Cc2ccccc2)C(=O)c2ccno2)cc1COc1ccc(NC(C)=O)cc1	x	x	11	x
CCCCNC(=O)C(CC)n1c(SCc2cccc(F)c2)nc2ccncc21 (centres undefined)	x	x	-28	x
COc1ccc(C(=O)c2cc(OC)c(OC)c(OC)c2)cc1OC	3.7µM*	3.7µM*	-14	-12%
CCC(C(=O)Nc1cc(F)ccc1F)n1nc(C)c2c(C)n(-c3ccc(C)cc3)nc2c1=O (centres undefined)	16%	-1%	-18	u
O=C(N/N=C/c1cc([N+](=O)[O-])ccc1O)c1cccc2cc[nH]c12	u	7.3µM*	-1	4.5µM*
O=C(CN(C(=O)c1csnn1)c1ccc(F)c(Cl)c1)NCc1ccc2c(c1)OCO2	0%	-7%	-29	1%
CC(C)c1ccc(C2C3=C(CC(c4ccco4)CC3=O)Nc3nc(C(F)(F)F)nn32)cc1 (centres undefined)	x	x	1	x
COc1ccc(N2CCN(C(C)C(=O)Nc3nnc(C)s3)CC2)cc1 (centres undefined)	0%	-1%	8	1%
Cn1c(N/N=C/c2c[nH]c3ccccc23)nc2ccccc21	u	u	1	-12%
O=C1N[C@@H](Cc2c[nH]c3ccccc23)C(=O)N[C@H]1Cc1ccccc1	-8%	-15%[9.22 µM]	-24	20%
CC(C)C(=O)Nc1nnc(S(=O)(=O)N(C)c2ccc(Cl)cc2)s1	-9%	-2%	11	0%
Cc1ccc(C(=O)c2ccc(C)cc2)cc1	-1%	-1%	-3	0%
CS(=O)(=O)N1CCN(c2nc(-c3cccs3)nc3ccccc23)CC1	x	x	-12	x
COc1ccc(-c2cc(=O)c3ccccc3[nH]2)cc1	-2%	-10%	10	-9%
COc1ccc(NC(=O)c2cc(S(=O)(=O)N3CCCCC3)ccc2C)cc1S(=O)(=O)N1CCOCC1	-1%	-1%	5	-3%
O=C(c1cccc(Cl)c1Cl)N(Cc1ccco1)Cc1cccs1	x	x	21	x
CCCNC(=O)c1nnsc1S(=O)(=O)c1ccc(Cl)cc1	2.3µM*	7.3µM*	-5	-15%
CC(=O)N1CCN(c2ccc(NC(=O)c3ccc(Br)o3)cc2Cl)CC1	2%	16%	2	4%
Cn1nc(-c2cccnc2)nc2c(=O)n(C)c(=O)nc1-2	x	x	-86*	x
O=C(NNc1nc(-c2ccc(Br)cc2)cs1)c1ccco1	2.6µM*	u	-9	u
SMILES	MCF10A rereplic	SW480 rerep	Giardia kill	uPA generation
CSc1nc2ccc(Nc3nc(N4CCOCC4)nc(N4CCOCC4)n3)cc2s1	u	16µM*	7	7%
COc1ccc(S(=O)(=O)Nc2cccc3ccc(O)cc23)cc1	21µM*	u	5	-13%
Cc1cc(NC(=O)CCCS(=O)(=O)c2nc(-c3cccs3)cc(C(F)(F)F)n2)no1	4.1µM*	u	4	-9%
CCC[C@@H](CN1CCC[C@H]1CN1C(N)=NC[C@@H]1Cc1ccccc1)N1C[C@@H]([C@H](C)CC)N(CCCC2CCCC2)C1=N	18µM*	u	15	u
COc1cccc(C(=O)Nc2cccc3c2ccc2cccn23)c1	u	16µM*	-3	-6%
C=CCn1c(CNc2ccc(C)cc2)nnc1SCC(=O)N/N=C/c1ccc(O)cc1O	u	-1%	-2	6%
COc1ccc2nc(-c3ccccc3)cc(C(=O)OCC(=O)N3CC(C)OC(C)C3)c2c1 (centres undefined)	0%	u	8	-5%
CC(C)c1ccc(C2(C)NC(=O)N(C(C)C(=O)Nc3ccc(N4CCOCC4)cc3)C2=O)cc1 (centres undefined)	u	6.5µM*	14	-6%
CCCCN1CCC2C=CCC(C(=O)O)C2C1=O (centres undefined)	x	x	6	x
O=C(COC(=O)/C=C/C(=O)N1CCN(c2ccccc2)CC1)NC(c1ccccc1)c1ccccc1	u	u	-18	6.3µM*
O=c1cc(-c2cccc(F)c2)[nH]c2ccccc12	1.3µM*	1.3µM*	-2	u
